Reference: PubChem BioAssay (NCATS)
Inconclusive results are not listed. Where a call stands in place of a potency, no number is given. Calls of active or inactive are those of the source. Calls follow the shape of the dose curve; as a rule, active = well fitted inhibition curve with a large enough effect; inconclusive = small, poorly fitted or top-dose-only effect; inactive = flat fitted curve, though single readings scatter.

Key:
Assay in all cases: qHTS profiling for inhibitors of Plasmodium falciparum proliferation (AID 504749); also: nearly all actives have a fitted effect of over 60% in size
Settings in all cases: P. falciparum in erythrocytes, SYBR Green DNA, 72 h; series mostly up to 28.7 µM
CP250 = tested on: CP250
In short: (§1)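 SYBR Green fluorescence (ex 485 nm, em 535 nm) reports parasite DNA after 72 h compound exposure of infected red cells at 0.3% parasitemia, 2.5% hematocrit; signal normalized to 0.29 uM artemisinin and vehicle wells.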

CP252 = tested on: CP252
In short: as §1

CP256 = tested on: CP256
In short: as §1

CP260 = tested on: CP260
In short: as §1

CP262 = tested on: CP262
In short: as §1

CP265 = tested on: CP265
In short: as §1

CP266 = tested on: CP266
In short: as §1

CP268 = tested on: CP268
In short: as §1

CP269 = tested on: CP269
In short: as §1

CP286 = tested on: CP286
In short: as §1
Potency is read from the fitted curve at half-maximal effect.

Row | SMILES | Potency (CP250) | Potency (CP252) | Potency (CP256) | Potency (CP260) | Potency (CP262) | Potency (CP265) | Potency (CP266) | Potency (CP268) | Potency (CP269) | Potency (CP286)
1 | CC/C=C\C/C=C\C/C=C\C/C=C\C/C=C\C/C=C\CCC(=O)O | inactive | inactive | inactive | inactive | inactive | inactive | inactive | inactive | inactive | inactive
2 | C[C@H](CCC(=O)O)[C@H]1CC[C@H]2[C@@H]3CC[C@@H]4C[C@H](O)CC[C@]4(C)[C@H]3C[C@H](O)[C@]12C | inactive | inactive | inactive | inactive | inactive | inactive | inactive | inactive | inactive | inactive
3 | Cc1cc2nc3c(=O)[nH]c(=O)nc-3n(C[C@H](O)[C@H](O)[C@H](O)COP(=O)(O)OP(=O)(O)OC[C@H]3O[C@@H](n4cnc5c(N)ncnc54)[C@H](O)[C@@H]3O)c2cc1C | inactive | inactive | inactive | inactive | inactive | inactive | inactive | inactive | inactive | inactive
4 | N[C@H](CC(=O)O)C(=O)O | inactive | inactive | inactive | inactive | inactive | inactive | inactive | inactive | inactive | inactive
5 | CC/C(=C(/CC)c1ccc(OP(=O)(O)O)cc1)c1ccc(OP(=O)(O)O)cc1 | inactive | inactive | inactive | inactive | inactive | inactive | inactive | inactive | inactive | inactive
6 | c1ccc(-n2cnnn2)cc1 | inactive | inactive | inactive | inactive | inactive | inactive | inactive | inactive | inactive | inactive
7 | O=C1CCC(=O)N1CO | inactive | inactive | inactive | inactive | inactive | inactive | inactive | inactive | inactive | inactive
8 | CNC(=O)OCc1cccc(COC(=O)NC)n1 | inactive | inactive | inactive | inactive | inactive | inactive | inactive | inactive | inactive | inactive
9 | CC1=CC(=O)NS(=O)(=O)O1 | inactive | inactive | inactive | inactive | inactive | inactive | inactive | inactive | inactive | inactive
10 | CO | inactive | inactive | inactive | inactive | inactive | inactive | inactive | inactive | inactive | inactive
11 | CO/N=C(/C(=O)N[C@@H]1C(=O)N2C(C(=O)O)=C(COC(N)=O)CS[C@H]12)c1ccco1 | inactive | inactive | inactive | inactive | inactive | inactive | inactive | inactive | inactive | inactive
12 | CC(C)[C@H](N)C(=O)OCC(CO)OCn1cnc2c(=O)[nH]c(N)nc21 (stereo not given in full) | inactive | inactive | inactive | inactive | inactive | inactive | inactive | inactive | inactive | inactive
13 | CCCOC(=O)c1ccccc1O | inactive | inactive | inactive | inactive | inactive | inactive | inactive | inactive | inactive | inactive
14 | COC(=O)c1ccccc1O | inactive | inactive | inactive | inactive | inactive | inactive | inactive | inactive | inactive | inactive
15 | C[C@]12CC[C@@H]3c4ccc(OC(=O)c5ccccc5)cc4CC[C@H]3[C@@H]1CC[C@@H]2O | inactive | inactive | inactive | 5.01 µM (active) | inactive | inactive | inactive | inactive | inactive | 12.6 µM (active)
16 | CCN(CC)C(=O)c1cccnc1 | inactive | inactive | inactive | inactive | inactive | inactive | inactive | inactive | inactive | inactive
17 | COC1=C(OC)C(=O)C(C/C=C(\C)CC/C=C(\C)CC/C=C(\C)CC/C=C(\C)CC/C=C(\C)CC/C=C(\C)CC/C=C(\C)CC/C=C(\C)CC/C=C(\C)CCC=C(C)C)=C(C)C1=O | inactive | inactive | inactive | inactive | inactive | inactive | inactive | inactive | inactive | inactive
18 | C[C@H]1O[C@@H](O[C@H]2[C@@H](O)C[C@H](O[C@H]3[C@@H](O)C[C@H](O[C@H]4CC[C@@]5(C)[C@H](CC[C@@H]6[C@@H]5C[C@@H](O)[C@]5(C)[C@@H](C7=CC(=O)OC7)CC[C@]65O)C4)O[C@@H]3C)O[C@@H]2C)C[C@H](O)[C@@H]1O | inactive | inactive | inactive | inactive | inactive | inactive | inactive | inactive | inactive | inactive
19 | CC(C)Cc1ccc([C@@H](C)C(=O)NS(C)(=O)=O)cc1 | inactive | inactive | inactive | inactive | inactive | inactive | inactive | inactive | inactive | inactive
20 | CC(C)(CO)[C@@H](O)C(=O)NCCC(=O)NCCSSCCNC(=O)CCNC(=O)[C@H](O)C(C)(C)CO | inactive | inactive | inactive | inactive | inactive | inactive | inactive | inactive | inactive | inactive
21 | FC(F)(F)C(F)(F)C(F)(F)C(F)(F)C(F)(F)C(F)(F)F | inactive | inactive | inactive | inactive | inactive | inactive | inactive | inactive | inactive | inactive
22 | O=P(O)(O)OP(=O)(O)OP(=O)(O)O | inactive | inactive | inactive | inactive | inactive | inactive | inactive | inactive | inactive | inactive
23 | O=C(O)[C@H]1CN(C/C=C/P(=O)(O)O)CCN1 | inactive | inactive | inactive | inactive | inactive | inactive | inactive | inactive | inactive | inactive

Row | SMILES | Potency (CP250) | Potency (CP252) | Potency (CP256) | Potency (CP260) | Potency (CP262) | Potency (CP265) | Potency (CP266) | Potency (CP268) | Potency (CP269) | Potency (CP286)
24 | COc1ccc2nc(NC(=O)Nc3ccccc3)sc2c1 | inactive | inactive | inactive | inactive | inactive | inactive | inactive | inactive |  | inactive
25 | Cc1c(Cl)cccc1Nc1ncccc1C(=O)O | inactive | inactive | inactive | inactive | inactive | inactive | inactive | inactive | inactive | inactive
26 | CCCCCCCCCCCCCCCCCCCCCC(=O)Nc1ccn([C@@H]2O[C@H](CO)[C@@H](O)[C@@H]2O)c(=O)n1 | inactive | inactive | inactive | inactive | inactive | inactive | inactive | inactive | inactive | inactive
27 | NCCN | inactive | inactive | inactive | inactive | inactive | inactive | inactive | inactive | inactive | inactive
28 | O=C(O)CCC(=O)c1ccc(-c2ccccc2)cc1 | inactive | inactive | inactive | inactive | inactive | inactive | inactive | inactive | inactive | inactive
29 | Cc1ncc(C[n+]2csc(CCOP(=O)(O)OP(=O)(O)O)c2C)c(N)n1 | inactive | inactive | inactive | inactive | inactive | inactive | inactive | inactive | inactive | inactive
30 | NC(=O)C1c2ccccc2CCc2ccccc21 | inactive | inactive | inactive | inactive | inactive | inactive | inactive | inactive | inactive | inactive
31 | COc1ccc(-c2noc(CC(=O)O)c2-c2ccc(OC)cc2)cc1 | inactive | inactive | inactive | inactive | inactive | inactive | inactive | inactive | inactive | inactive
32 | O=C(O)CCCC/C=C(\c1ccccc1)c1cccnc1 | inactive | inactive | inactive | inactive | inactive | inactive |  | inactive | inactive | inactive
33 | C=C1C(CCl)(CCl)C2(Cl)C(Cl)C(Cl)C1(Cl)C2(Cl)Cl (stereo not given) | 1.12 µM (active) | 3.16 µM (active) | 3.55 µM (active) | 3.55 µM (active) | 4.78 µM (active) | 3.55 µM (active) |  | 4.26 µM (active) | 4.26 µM (active) | 3.55 µM (active)
34 | O=P(O)(O)OC[C@H](O)CO | inactive | inactive | inactive | inactive | inactive | inactive |  | inactive | inactive | inactive
35 | [O]=[Bi][O][Bi]=[O] | inactive | inactive | inactive | inactive | inactive | inactive |  | inactive | inactive | inactive
36 | CCCCO | inactive | inactive | inactive | inactive | inactive | inactive |  | inactive | inactive | inactive
37 | CC(C)=CCC/C(C)=C/C=C/C(C)=C/C=C/C(C)=C/C=C/C=C(C)/C=C/C=C(C)/C=C/C=C(\C)CCC=C(C)C | inactive | inactive | inactive | inactive | inactive | inactive |  | inactive | inactive | inactive
38 | COc1cc(NCCCC(C)N)c2ncccc2c1 (stereo not given) | 5.62 µM (active) | 11.2 µM (active) | 4.47 µM (active) | 8.91 µM (active) | 6.75 µM (active) | 8.91 µM (active) |  | 6.75 µM (active) | 7.57 µM (active) | 1.41 µM (active)
39 | CC(O)CN(C)C (stereo not given) | inactive | inactive | inactive | inactive | inactive | inactive |  | inactive | inactive | inactive
40 | CSCCC(N)C(=O)O (stereo not given) | inactive | inactive | inactive | inactive | inactive | inactive | inactive |  | inactive | inactive
41 | CN(C)CCCSc1ccccc1NC(=O)/C=C/c1ccccc1 | inactive | inactive | inactive | inactive | inactive | inactive | inactive |  | inactive | inactive
42 | CCCCCCOC(=O)c1cccnc1 | inactive | inactive | inactive | inactive | inactive | inactive |  | inactive | inactive | inactive
43 | OCCCNc1ccccc1 | inactive | inactive | inactive | inactive | inactive | inactive |  | inactive | inactive | inactive
44 | CC(C)(Oc1ccc(C2CCCc3ccccc32)cc1)C(=O)O (stereo not given) | inactive | inactive | inactive | inactive | inactive | inactive |  | inactive | inactive | inactive
45 | Oc1ccc(Cl)c2c1CCC2 | inactive | inactive | inactive | inactive | inactive | inactive |  | inactive | inactive | inactive
